Screening data (PubChem)
The list is not random: actives were taken first. Their share in the collection is about 4.7%.
TRHR agonist: qHTS for Small Molecule Agonists and Allosteric Enhancers of Human TRH Receptor: Primary Screen for Agonists. Thyrotropin-releasing hormone receptor (Homo sapiens), P34981. TRHR cells, calcium flux fluo-8, FDSS agonist mode. activation, % at 2 µM. actives 0.18% (n = 360,000); further: 0% is about no effect
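Fluo-8-loaded TRHR cells; 10 s baseline, compound added, kinetic Ca2+ fluorescence read 1/s, agonist mode.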
D1 agonist: Allosteric Agonists of the Human D1 Dopamine Receptor: qHTS. D(1A) dopamine receptor (Homo sapiens), P21728. HEK293 T-REx D1 cells, calcium flux, agonist mode. activation, % at 2 µM. actives 1% (n = 360,000). AID 504660, 2011; further: 0% is about no effect
Target sequence (P21728 whole entry, looked up): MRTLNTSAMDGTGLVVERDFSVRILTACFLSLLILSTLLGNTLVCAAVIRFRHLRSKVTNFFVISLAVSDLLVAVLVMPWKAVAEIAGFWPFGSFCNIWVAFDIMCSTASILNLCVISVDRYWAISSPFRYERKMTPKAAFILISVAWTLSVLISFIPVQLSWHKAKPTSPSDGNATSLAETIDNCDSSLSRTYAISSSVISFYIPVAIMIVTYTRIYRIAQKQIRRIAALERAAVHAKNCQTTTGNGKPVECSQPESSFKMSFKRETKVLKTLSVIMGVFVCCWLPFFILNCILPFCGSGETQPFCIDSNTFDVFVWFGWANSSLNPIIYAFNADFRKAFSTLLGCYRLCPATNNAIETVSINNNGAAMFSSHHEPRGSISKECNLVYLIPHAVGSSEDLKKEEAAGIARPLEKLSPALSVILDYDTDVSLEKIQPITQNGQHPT
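Tetracycline-induced HEK293 TREx D1 cells, force-coupled to calcium signalling, were dye-loaded with a no-wash calcium kit. Compound was pin-added after a 10 s baseline. Fluorescence was read kinetically at 1 cycle/s for 180 s, with calcium rises flagged as agonism.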
D1 PAM: Potentiators of Human D1 Dopamine Receptor: qHTS; potentiation, % at 10 µM; HEK293 TREx D1 cells, calcium flux, dopamine EC20 potentiation; actives 0.036% (n = 360,000); in the data active means potentiation above about 30%; further: 0% is about no effect
D1 antagonist: Antagonist of Human D 1 Dopamine Receptor: qHTS. D(1A) dopamine receptor (Homo sapiens), P21728. HEK293 TREx D1 cells, calcium flux, dopamine EC80; hits give low values. activity change, negative = inhibition, % at 10 µM. actives 3.2% (n = 360,000); in the data active means activity change below about -30%; further: on the % scale 0 is the no-effect control and ±100 the full control effect
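Calcium flux readout: force-coupled, inducible Hek293 Trex D1 line, cells induced overnight at 30 C with tetracycline, dye-loaded 30–90 min at RT. Antagonism scored against EC80 dopamine challenge given 180 s after compound.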
TRHR PAM: qHTS for Small Molecule Agonists and Allosteric Enhancers of Human TRH Receptor: Primary Screen for Enhancers; actives 0.66% (n = 360,000); AID 493056, 2011; Thyrotropin-releasing hormone receptor (Homo sapiens), P34981; enhancement, % at 2 µM; TRHR cells, fluo-8 calcium fluorescence, EC20 TRH enhancement; in the data active means enhancement above about 30%; further: 0% is about no effect
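Enhancer read-out: after compound pinning and an initial kinetic agonist-mode read, an EC20 of TRH (10 nM final) was injected and fluo-8 calcium signal (Ex 480/Em 530) followed at 1 s/cycle for 100 cycles in TRHR-expressing cells.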
* marks the source's active call; other numbers are inactive results; x = no result given. Unless noted, no stated cut-off is given here; in the data, active means activation above about 30%; inactive means the rest.

SMILES	TRHR agonist	D1 agonist	D1 PAM	D1 antagonist	TRHR PAM
CC(=O)Nc1ccccc1C(=O)OCC(=O)c1ccc2ccccc2c1	-1	23	-8	6	-3
CC(N)Cc1ccccc1Sc1ccc(O)cc1 (centres undefined)	0	19	-5	-3	6
Cc1ccccc1-n1c(/C=C/c2ccc(N(C)C)cc2)nc2ccccc2c1=O	93*	197*	60*	10	18
O=c1c2ccccc2nc(/C=C/c2ccccc2O)n1-c1ccccc1O	12	31*	-6	-22	0
Cc1ccccc1-c1nc(CN2C(=O)CN=C(c3ccccc3)c3ccccc32)c(C)o1	3	0	0	10	-4
Cc1ccc(-c2nn3c(=O)cc(CN4CCN(C(=O)COc5ccc(C)c(C)c5)CC4)nc3s2)cc1	0	-2	-1	6	2
Cc1cc(OC(=O)N(C)C)nc2c1c(C)nn2C	0	3	-1	-10	40*
Cc1cc(C)cc(N2C(=O)/C(=C\c3ccc(N4CCN(C)CC4)o3)C(=O)NC2=S)c1	28	44*	-4	-4	1
CN1CCN(c2nc(Cl)ncc2F)CC1	1	4	-11	-32*	-2
COC(=O)C(O)(c1ccc(N=Cc2ccccc2O)c(C)c1)C(F)(F)F (centres undefined)	0	1	-1	-15	9
COc1ccc(Cc2nccc3cc(OC)c(OC)cc23)cc1OC	0	8	-3	-32*	-5
COc1ccccc1Sc1ccccc1CC(C)N (centres undefined)	-1	60*	-1	-25	8
COc1ccccc1CCNCc1ccc(OC)c(OC)c1OC	0	16	-5	-6	39*
CCC1(CC)C(=N)N(C)C(=O)NC1=O	-2	4	-9	-12	-4
O=c1c2ccccc2nc(/C=C\c2ccc(F)cc2)n1-c1ccccc1F	0	3	-1	-24	-1
COC(=O)CSC1=NN1c1cc(C)nc(N)n1	-3	0	6	-33*	-5
O=c1c2ccccc2nc(/C=C/c2ccccc2F)n1-c1ccccc1O	3	11	-4	9	0
CC(C)(C)c1ccc(OCC(=O)Nc2ccc(Cl)cc2C(=O)c2ccccc2)cc1	0	0	0	8	-1
Fc1ccc(CCNCc2ccc(Br)cc2)cc1	0	33*	4	2	4
COc1cc2c(cc1OC)CN(c1ccc([N+](=O)[O-])c(C(F)(F)F)c1)CC2	0	3	-8	-18	37*
CCN1CCN(Cc2ccc(OC(F)(F)F)cc2)CC1	-1	5	3	-34*	6
COc1ccc(CCNCc2c(OC)ccc3ccccc23)cc1	-1	73*	-6	0	8
CCN(CC)c1ccc(C=C2C(=O)N(C)C(=S)N(C)C2=O)o1	0	50*	0	-10	1
Cc1ccc2[nH]c(C)c(CCNCc3ccco3)c2c1	1	11	-3	2	-4
CCn1c(CN2CCN(C)CC2)nc2ccccc21	0	1	-2	8	-2
Cc1cc(-c2ccccc2)cc(-c2ccccc2)[n+]1CCc1ccccc1	0	-2	-12	-43*	0
CN1/C(=C\C=C2C(=O)NC(=O)NC2=O)C(C)(C)c2ccccc21	101*	107*	-1	1	0
COC(=O)[C@@]1(Cc2ccc(F)cc2)[C@H]2c3cc(C(=O)N(C)C)[nH]c3C[C@H]2CN1C(=O)c1ccccc1	2	3	0	-33*	4
CN1CCN(c2ccc([N+](=O)[O-])cc2Cl)CC1	0	3	-3	-13	-2
CCOc1cccc(CNCCc2c(C)[nH]c3ccc(OC(F)(F)F)cc23)c1O	-2	117*	-2	-20	3
